According to the supplement of paper PMC11417369:
± gives the standard deviation of the averaged measurements. Whole data set: some 25,000 sequences, median “ln(normalized median fluorescence intensity)” near 7.9, cut for the highest 2% near 11. The entries come from a sample that favours the highest values as a whole.

test system: PfAP2-I AP2 domain 3 (GST-tagged); test: gcPBM binding intensity (ln(normalized median fluorescence intensity)); higher = stronger DNA binding
Procedure, shortened: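 Binding intensity is defined as the maximum Masliner-normalised natural-log median intensity across replicate spots for either probe orientation. It was measured on an Agilent 4 × 180k array of primer-extended double-stranded 36-bp intergenic genomic probes and negative controls, to which GST-tagged P. falciparum DNA-binding domains made in E. coli were applied for 1 h in 1× PBS with 1% milk, 0.2 mg/ml BSA, 0.5% salmon testes DNA and 0.03% Triton X-100. Detection was by Alexa488 anti-GST antibody and scanning at 488 nm.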

Point of comparison: “AAAAAAAGTTGATACTGTACTCGTGCATTATGAATA [XGTACX_site5558]”, “gcPBM binding intensity (ln)” value 11.3 ± 0.57. Against it:
- AAGAAATTTATTTATTGTACAATATATAATTTGTTT [XGTACX_site2478] — lower, 7.59 ± 0.38
- GATTAATACACATTCTTCCGACATAATAAGAAAAAG [GTGCAC_negctrl_site7] — lower, 8.04 ± 0.38
- TGTCGGCTTAGATTAGTGCACTGAAAAATGAAGTAT [GTGCAC_site9919] — within error, 11.8 ± 0.28
- GAAGTAGATGGAAAAGTGCACTGTAATGGTTATATT — lower, 10.6 ± 0.035
- TATATATATAAATGAATGCACTTTAGAAAAAAGTAC — lower, 10.2 ± 0.23
- TATATCATATAAAACCGTACATACATACTTAATTGT [XGTACX_site6822] — lower, 7.8 ± 0.29
- TATTTCAAACTGTTCTCACACACGAAATTAGAAATG [CACACA_site611] — lower, 7.57 ± 0.66
- TATATAATAAGAAAATATGTGCGTAGTTCAGCAAAA [XGTACX_negctrl_site304] — lower, 8.26 ± 0.74
- AAATTAGACTATAATACACACATAAAAAAAAAATCA [CACACA_site7672] — lower, 7.79 ± 0.4
- TATATATTATATAAGAGTACATATAATTATAGTTTT [XGTACX_site5039] — lower, 7.71 ± 0.52
- AATATATAATATATATGTACTTATATATAAAAGATA [XGTACX_site7635] — lower, 7.8 ± 0.21
- AAGAACATATTATATACATGCATAATTCGATAGATT [TGCATGCA_site882] — lower, 7.9 ± 0.69
- GTGGTTATATATTAAGTGCATATTATAATTTTAAAC — lower, 9.56 ± 0.14
- GTTAATCACCATGTGGTGCATATAAGGGCATATTAT [GTGCAC_site9748] — within error, 11 ± 0.55
- TATAATAATATAATGGTGCATGTATATAACCATATA — lower, 9.21 ± 0.14
- AAGAATTTTCGATTTGCACACATTTGTAAAATAAAA [CACACA_site2354] — lower, 9.16
- AAAAAATATAATAATTGTACACATGCACACACAAAT [XGTACX_site1563] — lower, 8.25 ± 0.48
- TTTTGTACAAAAATAATGCACACTATATCAAGTTTT [CACACA_site3595] — within error, 11 ± 0.51
- TTGTACAAAAATAATGCACACTATATCAAGTTTTTT [CACACA_site5898] — within error, 10.9 ± 0.7
- TATAATAAATCAAATGCACACACACTAATAAAAAAA [CACACA_site7937] — lower, 9.15 ± 0.11
- TAAATTTTTTTTTTTTGTACACAAAAATATAATATT [XGTACX_site8151] — lower, 7.61 ± 0.31
- TATCTTCAAGTATGTACACACTATATATAATAAAAT [CACACA_site5368] — lower, 8.11 ± 0.13
- TTGTTTTCTTTTTCTTTTCTTTTTCTTTTTTCTTTT [GTGCAC_negctrl_site629] — lower, 7.55 ± 0.73
- CATTAAAATATGAGATGTACACAATATCTATTATAT [XGTACX_site4979] — lower, 7.82 ± 0.51
- CAATGCAAGGCTTAAAAAAATGGGCATATTATATAT [GTGCAC_negctrl_site304] — lower, 7.79 ± 0.83
- TAAGTTATATGTATATGTACTTATATATATATATAT [XGTACX_site5402] — lower, 9.16 ± 0.76
- AGAATATAATTTTTATGTACATATATTAAATATATT [XGTACX_site8521] — lower, 7.6 ± 0.37
- CATATAAGAATCTTCTGTACTTATAAGAAAAGACAT [XGTACX_site8135] — lower, 7.89 ± 0.48
- TATTATGACTTAAGTTGTACTGTTGAAAGAAGAAAA [XGTACX_site2985] — lower, 7.88 ± 0.53
- TTATGAAAAAAATACTGTACACAATATGACGAAAGT [XGTACX_site2283] — lower, 8.46 ± 0.42
- ACTTAATTTTTTTATTGTACATGTAAATGAGGGAAA [XGTACX_site6305] — lower, 8.25 ± 0.26
- AAGACTCTTTGTCCTTGTACATATATTTTTATGTTT [XGTACX_site3711] — lower, 7.76 ± 0.59
- CACATACACATACAAACACACATTATGTATATATAT [CACACA_site1599] — lower, 8.16 ± 0.84
- ATATATTTAAACTACACACGCATATCTTAGAAATAA [CACACA_site1272] — lower, 7.77 ± 0.54
- ATTAATTAAAATAGTTGTACAATCAAAAAAACAAAA [XGTACX_site7660] — lower, 8.15 ± 0.64
- ATAAATAAAACAACAGTGCAATAAAATTAGTTGAGG — within error, 10.9 ± 0.25
- AAAATAAAATTAGTTGCATGCAACTTAAACAGAAAT [TGCATGCA_site860] — lower, 8.14 ± 0.63
- AATATATTTTTATATTGTACAAAAGAAAAAAAATAT [XGTACX_site1689] — lower, 8.05 ± 0.48
- TTTTTTTTGTATTAATGTACATATAACTTTTTTTTT [XGTACX_site7903] — lower, 7.7 ± 0.49
- AATACACATAATACATGTACTCACATTGTTATAACA [XGTACX_site4129] — lower, 8.04 ± 0.53
- AGTTGCATACATTGAAGTACAGAACATTTATATATA [XGTACX_site240] — lower, 7.86 ± 0.44
- TTTATATCATTACAAGTGCATATCATCATAAATTCT [GTGCAC_site9878] — lower, 8.81 ± 0.3
- AGTTTGCATATGGAAGTGCATTACCTTGAACATCAT — within error, 11.2 ± 0.38
- TATATATGTTTATGTAGTACTATATATCCCTTTCTT [XGTACX_site7049] — lower, 7.61 ± 0.53
- TAAATTTATGGACACACACACATATATATATATATA [CACACA_site4620] — lower, 9.45 ± 0.35
- TATAGATACACTTTGTGTACATAAAAATTGTATTAA [XGTACX_site7137] — lower, 7.66 ± 0.29
